Assay results from PubChem BioAssay.
Values without a mark were called inactive. For some of these results: Entries with a potency or affinity are not part of this list. Activity calls are given as the source filed them. Unless noted, no rule for the calls is given here.

Assays:
[1] = antimalarial activity against Dd2 strain (AID 2302;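 active = growth inhibition above 50% at the single 2 µM test dose, taken to imply half-maximal potency below 2 µM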;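 also: 0% = DMSO untreated growth and 100% = chloroquine plus artemisinin killed control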); settings: P. falciparum Dd2 in RBCs, LDH growth readout, 72 h; at 2 µM; active compounds read high
[2] = human hepatoma cell viability loss – ATP luminescence, cytotoxicity control for P. falciparum antimalarial project, primary screen (AID 2303;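 active = inhibition above 50%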;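 also: 0% = DMSO wells and 100% = digitonin-killed cells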); settings: HepG2 viability, 24-48 h, at 10 µM, active compounds read high
[3] = target: L-lactate dehydrogenase (Plasmodium falciparum (isolate CDC / Honduras)) (UniProt Q27743); assay: PfLDH activity inhibition – cell lysate, 3D7 strain, counter-screen for P. falciparum growth inhibition project (AID 2304);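 also: 0% = vehicle and 100% = reference inhibitor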; settings: P. falciparum 3D7 crude extract, LDH APAD/NBT absorbance; at 2 µM; active compounds read high
[4] = inhibition of 3D7 malaria parasite growth – strain 3D7 (AID 2306);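 also: 0% = DMSO wells and 100% = chloroquine plus artemisinin control wells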; settings: P. falciparum 3D7 erythrocytic growth, LDH absorbance, 72 h; at 2 µM; active compounds read high
[5] = target: Calcium-dependent protein kinase 1 (Plasmodium falciparum (isolate 3D7)) (UniProt P62344); assay: PfCDPK1 kinase inhibitors, biochemical, TCAMS library (AID 1159585; cut-off not given, nearly all actives have IC50 up to about 0.98 µM;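 also: inhibitors leave more ATP so luminescence rises with inhibition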); settings: recombinant PfCDPK1, Kinase-Glo ATP depletion luminescence
[6] = target: Plasmodium falciparum protein kinase 6 (PK6, PF3D7_1337100) (UniProt Q8IDW1); assay: PfPK6 kinase inhibitors, biochemical, TCAMS library (AID 1159586); settings: recombinant PfPK6, Kinase-Glo ATP depletion luminescence
[7] = target: Protein kinase 7 (PK7), Plasmodium falciparum 3D7 (PF3D7_0213400) (UniProt Q7YTF7); assay: inhibition of Plasmodium PK7 catalytic activity – biochemical, TCAMS antimalarial set, Kinase-Glo luminescence (AID 1159587); settings: recombinant PfPK7, Kinase-Glo ATP depletion luminescence
[8] = target: Calcium-dependent protein kinase 4 (Plasmodium falciparum (isolate 3D7)) (UniProt Q8IBS5); assay: PfCDPK4 kinase inhibitors, biochemical, TCAMS library (AID 1159588; cut-off not given, nearly all actives have IC50 up to about 0.91 µM); settings: recombinant PfCDPK4, Kinase-Glo ATP depletion luminescence
Calcium-dependent protein kinase 4 (Plasmodium falciparum (isolate 3D7)), sequence (Q8IBS5 whole entry, looked up): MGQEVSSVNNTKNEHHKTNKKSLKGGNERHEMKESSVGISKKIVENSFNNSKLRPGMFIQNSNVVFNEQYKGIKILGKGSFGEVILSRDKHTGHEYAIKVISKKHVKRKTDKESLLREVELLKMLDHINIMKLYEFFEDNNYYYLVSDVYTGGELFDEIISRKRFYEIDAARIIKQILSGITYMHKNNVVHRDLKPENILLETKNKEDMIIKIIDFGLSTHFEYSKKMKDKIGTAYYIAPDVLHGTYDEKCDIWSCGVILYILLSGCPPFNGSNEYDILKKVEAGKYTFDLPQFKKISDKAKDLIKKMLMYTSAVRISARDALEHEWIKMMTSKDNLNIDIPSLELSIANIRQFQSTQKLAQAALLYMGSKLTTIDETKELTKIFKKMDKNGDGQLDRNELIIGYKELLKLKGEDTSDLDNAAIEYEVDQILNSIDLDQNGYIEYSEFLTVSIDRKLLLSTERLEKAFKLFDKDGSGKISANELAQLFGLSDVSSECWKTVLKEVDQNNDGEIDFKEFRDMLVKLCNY

L-lactate dehydrogenase (Plasmodium falciparum (isolate CDC / Honduras)), sequence (Q27743 whole entry, looked up): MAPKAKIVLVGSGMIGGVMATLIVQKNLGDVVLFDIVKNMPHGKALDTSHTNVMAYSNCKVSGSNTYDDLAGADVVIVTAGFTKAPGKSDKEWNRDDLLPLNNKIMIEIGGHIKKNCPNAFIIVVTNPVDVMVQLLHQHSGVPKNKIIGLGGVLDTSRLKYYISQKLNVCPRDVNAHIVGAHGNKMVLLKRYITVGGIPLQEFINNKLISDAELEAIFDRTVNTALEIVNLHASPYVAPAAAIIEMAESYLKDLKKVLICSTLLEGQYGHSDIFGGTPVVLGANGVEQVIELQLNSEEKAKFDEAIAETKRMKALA
Calcium-dependent protein kinase 1 (Plasmodium falciparum (isolate 3D7)), sequence (P62344 whole entry, looked up): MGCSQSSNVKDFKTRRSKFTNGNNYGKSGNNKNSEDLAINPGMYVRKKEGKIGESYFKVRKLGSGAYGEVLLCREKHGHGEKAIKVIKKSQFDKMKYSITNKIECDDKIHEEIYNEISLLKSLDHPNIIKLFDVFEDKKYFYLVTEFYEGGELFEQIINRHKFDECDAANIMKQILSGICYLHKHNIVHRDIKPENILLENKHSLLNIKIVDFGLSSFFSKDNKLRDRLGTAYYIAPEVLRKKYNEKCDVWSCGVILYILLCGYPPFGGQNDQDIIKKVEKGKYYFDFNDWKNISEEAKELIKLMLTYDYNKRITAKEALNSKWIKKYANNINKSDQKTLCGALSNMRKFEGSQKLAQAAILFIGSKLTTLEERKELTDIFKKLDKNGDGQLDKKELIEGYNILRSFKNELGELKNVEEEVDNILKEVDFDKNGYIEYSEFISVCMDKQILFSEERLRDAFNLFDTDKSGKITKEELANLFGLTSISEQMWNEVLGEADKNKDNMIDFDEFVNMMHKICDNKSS
Protein kinase 7 (PK7), Plasmodium falciparum 3D7 (PF3D7_0213400), sequence (Q7YTF7 1-343): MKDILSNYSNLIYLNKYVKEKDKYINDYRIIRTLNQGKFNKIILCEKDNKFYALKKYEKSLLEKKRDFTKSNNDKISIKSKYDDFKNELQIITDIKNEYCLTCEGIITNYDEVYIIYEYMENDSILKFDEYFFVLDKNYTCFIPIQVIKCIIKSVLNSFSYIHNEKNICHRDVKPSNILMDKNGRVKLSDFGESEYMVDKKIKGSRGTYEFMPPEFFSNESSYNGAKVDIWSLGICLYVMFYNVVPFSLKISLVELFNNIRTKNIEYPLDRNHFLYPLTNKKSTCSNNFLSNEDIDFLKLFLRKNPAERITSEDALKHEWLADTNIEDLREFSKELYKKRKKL
Plasmodium falciparum protein kinase 6 (PK6, PF3D7_1337100), sequence (Q8IDW1 1-305): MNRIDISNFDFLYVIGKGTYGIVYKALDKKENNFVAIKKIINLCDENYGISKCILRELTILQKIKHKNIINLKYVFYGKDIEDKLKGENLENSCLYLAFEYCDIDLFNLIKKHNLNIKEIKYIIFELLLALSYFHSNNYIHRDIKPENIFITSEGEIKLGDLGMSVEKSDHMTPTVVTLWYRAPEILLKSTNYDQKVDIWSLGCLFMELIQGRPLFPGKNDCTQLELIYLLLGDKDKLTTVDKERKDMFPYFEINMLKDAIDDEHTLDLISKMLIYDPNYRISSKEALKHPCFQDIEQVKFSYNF

SMILES	growth inhibition [1]	inhibition [2]	inhibition [3]	growth inhibition [4]	outcome [5]	outcome [6]	outcome [7]	outcome [8]
Cc1cc(-c2cccc(CNC3CCN(C)CC3)c2)ccc1S(=O)(=O)NC1CCC1	96% (active)	33%	3%	101% (active)	inactive	inactive	inactive	inactive
COc1ccc2nccc(N3CCC(SCCNCc4ccc5c(n4)NC(=O)CO5)C3)c2n1 (stereo not drawn)	9%	30%	-2%	101% (active)	inactive	inactive	inactive	inactive
Cc1cccc(C)c1OC(=O)[C@@H](C)[C@@H](O)C1(Sc2ccccc2)CCN(C)CC1	92% (active)	23%	1%	98% (active)	inactive	inactive	inactive	inactive
O=C(Nc1ccc2c(c1)CCNCC2)Nc1ccc2ccccc2c1	23%	-6%	-1%	84% (active)	inactive	inactive	inactive	inactive
Cc1nc(N)nc(N)c1OCc1cccc2c1ccc1ccccc12	16%	54% (active)	1%	95% (active)	inactive	inactive	inactive	inactive
CN1CCC(NCc2cccc(-c3ccc(S(=O)(=O)NCc4ccccc4)c(F)c3)c2)CC1	99% (active)	94% (active)	-8%	99% (active)	inactive	inactive	inactive	inactive
CN(Cc1cccc(O)c1)C1CCCN(c2cc(NC(=O)c3ccc(F)cc3)ccn2)C1 (stereo not drawn)	12%	8%	-2%	91% (active)	inactive	inactive	inactive	inactive
CC(C)NCc1ccc(-c2ccc(NC(=O)c3cccc(Cl)c3)cc2)cc1	14%	36%	-2%	100% (active)	inactive	inactive	inactive	inactive
CCn1ccc2c(N3CCCS3(=O)=O)cc(C(=O)N[C@@H](Cc3ccccc3)[C@H](O)CNC(C)(C)CCCC(C)C)cc21	98% (active)	8%	0%	97% (active)	inactive	inactive	inactive	inactive
CCCC1N=C(N)N=C(N)N1c1ccc(OC)cc1 (stereo not drawn)	4%	-2%	-3%	96% (active)	inactive	inactive	inactive	inactive
CNC(=O)c1cnc(Nc2ccc(N3CCN(C)CC3)cc2)nc1Nc1cccc(OC(C)C)c1	102% (active)	16%	4%	100% (active)	inactive	inactive	inactive	inactive
Cc1cc(N[C@@H](CC(C)C)C(=O)NCc2cccc(F)c2)nc(NCC2CCCCC2)n1	70% (active)	3%	-3%	99% (active)	inactive	inactive	inactive	inactive
O=C(/C=C/c1ccccc1Cl)Nc1ccc(Br)c(OCCN2CCC(O)(c3ccccc3)CC2)c1	85% (active)	39%	0%	101% (active)	inactive	inactive	inactive	inactive
COc1cc2c(cc1S(=O)(=O)c1ccc(NC(=O)Nc3ccc(F)cc3)cc1)CCN(C)CC2	55% (active)	-1%	-5%	99% (active)	inactive	inactive	inactive	inactive
N#Cc1ccc2c(c1)CCN(CCC1CCC(NC(=O)c3ccc(-c4ccccc4)s3)CC1)CC2 (stereo not drawn)	36%	6%	0%	99% (active)	inactive	inactive	inactive	inactive
N#CN1CC[C@@H](OC(=O)N[C@@H]2C[C@H]2c2ccccc2)C1	56% (active)	-1%	-2%	84% (active)	inactive	inactive	inactive	inactive
O=C(NC1CC1)c1ccc(N2CCCC(COc3ccc4c(c3)CCCC4)C2)nc1 (stereo not drawn)	65% (active)	-5%	-5%	85% (active)	inactive	inactive	inactive	inactive
COc1ccc(CCn2c(=N)c(C(=O)NCc3ccccc3)cc3c(=O)n4ccccc4nc32)cc1	18%	14%	-1%	100% (active)	inactive	inactive	inactive	inactive
Cc1ccc(NC(=O)c2ccc(NCCCN3CC(C)CC(C)C3)c([N+](=O)[O-])c2)cc1F (stereo not drawn)	85% (active)	18%	-8%	101% (active)	inactive	inactive	inactive	inactive
COc1cc2nc(N3CCC(CNC(=O)c4ccc(-c5ccc(C(=O)N(C)C)cc5O)cc4)CC3)nc(N)c2cc1OC	90% (active)	2%	3%	101% (active)	inactive	inactive	inactive	inactive
O=C(Nc1ccc(-c2nc3ccccc3[nH]2)cc1)c1ccc(S(=O)(=O)N2CCc3ccccc32)cc1	34%	32%	3%	102% (active)	inactive	inactive	inactive	inactive

SMILES	growth inhibition [1]	inhibition [2]	inhibition [3]	growth inhibition [4]	outcome [5]	outcome [6]	outcome [7]	outcome [8]
CCSc1ccc(C)cc1CON1C(N)=NC(N)=NC1(C)C	96% (active)	66% (active)	0%	94% (active)	inactive	inactive	inactive	inactive
CCCNCc1ccc(-c2ccc(CN(C(=O)c3nn(-c4ccccc4)nc3C)C3CCOCC3)cc2)nc1	-6%	14%	4%	98% (active)	inactive	inactive	inactive	inactive
O=C1C(c2ccccc2)=C(Nc2cccc([N+](=O)[O-])c2)c2ccccc21	88% (active)	-3%	1%	88% (active)	inactive	inactive	inactive	inactive
O=C(/C=C/c1ccc(Cl)c(Cl)c1)NCCCCCN1CCCN(C(=O)Nc2ccc([N+](=O)[O-])cc2)CC1	28%	32%	-1%	97% (active)	inactive	inactive	inactive	inactive
CCCCCCn1c(Sc2ccc(C#N)c([N+](=O)[O-])c2)nnc1-c1ccc(Cl)cc1	48%	23%	0%	93% (active)	inactive	inactive	inactive	inactive
Oc1cccc(CCNCCCCCCNCCc2ccc(Cl)cc2)c1	-3%	23%	-1%	96% (active)	inactive	inactive	inactive	inactive
COc1ccc2nccc(NC(=O)C3(O)CCC(NCc4ncc5c(c4Cl)OCCO5)CC3)c2n1 (stereo not drawn)	59% (active)	21%	-1%	83% (active)	inactive	inactive	inactive	inactive
O=C(/C=C/c1ccc(Cl)c(Cl)c1)NCCCCCN1CCCC(C(=O)Nc2ccc(F)c(Cl)c2)C1 (stereo not drawn)	2%	28%	1%	99% (active)	inactive	inactive	inactive	inactive
Cc1ccc2c(Cl)c(C(=O)N3CCCc4ccccc43)sc2c1	15%	4%	0%	99% (active)	inactive	inactive	inactive	inactive
FC(F)(F)c1ccc2nc(-c3ccc(-c4cccc(CNCCc5ccncc5)c4)s3)[nH]c2c1	95% (active)	20%	-6%	100% (active)	inactive	inactive	inactive	inactive
CCCOc1cc(O)c(-c2n[nH]c(C)c2Oc2ccccc2)cc1CC	46%	-14%	1%	91% (active)	inactive	inactive	inactive	inactive
CCOc1cc(Cl)c(C(C)NC(=O)c2cccc(OC)c2)cc1OCC (stereo not drawn)	92% (active)	29%	6%	98% (active)	inactive	inactive	inactive	inactive
CCC1N=C(N)N=C(N)N1OCc1ccc(Cl)c(Cl)c1 (stereo not drawn)	90% (active)	54% (active)	-4%	93% (active)	inactive	inactive	inactive	inactive
c1ccc(-c2cc(NCCCn3ccnc3)nc(-c3cccnc3)n2)cc1	6%	15%	0%	84% (active)	inactive	inactive	inactive	inactive
O=C(NC1CCCCCC1)[C@@H]1CCCN1C(=O)c1ccc(O)c(-c2ccc(Cl)c(Cl)c2)c1	98% (active)	-2%	-7%	99% (active)	inactive	inactive	inactive	inactive
CCOC(=O)c1[nH]c(-c2cc(Cl)nc(Cl)c2)nc1NC(=S)NCc1ccc(NS(C)(=O)=O)cc1	98% (active)	-1%	-1%	100% (active)	inactive	inactive	inactive	inactive
O=C(Nc1cccc(CN2CCCN(Cc3ncc[nH]3)CC2)c1)c1cc2ccccc2s1	35%	22%	-2%	99% (active)	inactive	inactive	inactive	inactive
CS(=O)(=O)c1ccc(-c2nc(NCC3CCCCC3)cc(C(F)(F)F)n2)cc1	76% (active)	-9%	2%	83% (active)	inactive	inactive	inactive	inactive
Cc1ccc(NC(=O)c2ccc3nccnc3c2)cc1OC1CCN(Cc2ccc(F)cc2)CC1	24%	16%	4%	87% (active)	inactive	inactive	inactive	inactive
CCc1c(CCNCCCCCCNC(C)(C)Cc2ccc3c(c2CC)OCO3)ccc(OC)c1OC	50% (active)	100% (active)	-1%	101% (active)	inactive	inactive	inactive	inactive
